BoNT A protease: BoNT A light chain protease inhibition; multiplex microsphere protease substrate cleavage, flow cytometry; inhibition, % at 10 µM; 0.17% of 360,000 active; AID 588499; note: plate controls were buffer without enzyme for full effect and enzyme alone for no effect
BoNT F protease: blocks Botulinum neurotoxin F light chain protease | inhibition, % at 10 µM | 0.22% of 360,000 active | Multiplex microsphere protease cleavage assay, flow cytometry; in the data active = inhibition above about 35%, passing the limit was not always enough; inconclusive = no clear call, values can overlap the other calls; note: plate controls were buffer without enzyme for full effect and enzyme alone for no effect
Anthrax LF prot: blocks Bacillus anthracis lethal factor protease; P15917; AID 588501; 0.12% of 360,000 active; multiplex microsphere protease cleavage assay, LF; inhibition, % at 10 µM; note: plate controls were buffer without enzyme for full effect and enzyme alone for no effect
Target sequence (P15917 whole entry, looked up): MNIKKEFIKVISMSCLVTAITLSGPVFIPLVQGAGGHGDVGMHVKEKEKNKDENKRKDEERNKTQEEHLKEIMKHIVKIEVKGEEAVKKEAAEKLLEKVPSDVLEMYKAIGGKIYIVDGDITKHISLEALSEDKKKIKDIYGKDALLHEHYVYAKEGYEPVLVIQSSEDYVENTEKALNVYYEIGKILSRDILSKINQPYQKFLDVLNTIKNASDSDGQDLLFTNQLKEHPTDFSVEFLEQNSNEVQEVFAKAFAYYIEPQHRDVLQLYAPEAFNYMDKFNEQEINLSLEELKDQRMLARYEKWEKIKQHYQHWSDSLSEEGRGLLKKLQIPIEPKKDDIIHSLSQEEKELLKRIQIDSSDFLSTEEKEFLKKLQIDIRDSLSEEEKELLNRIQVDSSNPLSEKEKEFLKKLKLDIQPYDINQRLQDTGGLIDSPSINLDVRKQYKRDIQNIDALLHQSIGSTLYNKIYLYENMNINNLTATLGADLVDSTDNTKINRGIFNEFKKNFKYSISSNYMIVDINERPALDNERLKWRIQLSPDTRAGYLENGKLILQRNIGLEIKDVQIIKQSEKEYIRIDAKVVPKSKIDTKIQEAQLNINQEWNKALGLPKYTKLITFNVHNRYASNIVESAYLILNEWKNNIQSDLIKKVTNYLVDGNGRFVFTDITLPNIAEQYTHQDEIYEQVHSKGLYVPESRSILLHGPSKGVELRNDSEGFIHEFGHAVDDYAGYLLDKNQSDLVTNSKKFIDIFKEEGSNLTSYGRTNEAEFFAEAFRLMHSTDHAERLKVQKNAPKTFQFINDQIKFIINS
Bead autofluor: counter-screen for toxin protease inhibitors: compound fluorescence | compound autofluorescence counterscreen, microsphere flow cytometry; stronger effect = higher value | fluorescence intensity (test concentration not listed) | 3.1% of 360,000 active; in the data active = fluorescence intensity above about 16000; inconclusive = no clear call, values can overlap the other calls
* hit, by the source's call. Compounds with a hit are over-represented: about 3.5% of the library has one in this group of screens. Cut-off read from the data, not from the text of the source, unless noted: active = inhibition above about 30%; inconclusive = no clear call, values can overlap the other calls; inactive = below that.

Screening COc1ccccc1NS(=O)(=O)c1ccc(C(=O)Nc2ncccc2O)cc1 returned BoNT A protease 0.1, BoNT F protease -1.2, Anthrax LF prot -0.2 and Bead autofluor 2977.
`Cc1ccc(C)c(/C=C2\N=C(c3ccccc3F)OC2=O)c1` gave BoNT A protease 0.0, BoNT F protease -12.3, Anthrax LF prot 6.4 and Bead autofluor 3685.
`C=CCNCCOCCOc1ccc(C)cc1[N+](=O)[O-]` gave BoNT A protease 1.3, BoNT F protease 1.5, Anthrax LF prot -2.7 and Bead autofluor 21806*.
O=C(CSc1nc2ccccc2nc1N1CCCCC1)N1CCN(c2ccccc2)CC1 was read as BoNT A protease 1.3, BoNT F protease -9.4, Anthrax LF prot 4.8 and Bead autofluor 4214.
Screening CCOc1cc(CNn2cnnc2)ccc1OCC(=O)NC1CCCCC1 returned BoNT A protease -4.7, BoNT F protease -5.7, Anthrax LF prot -1.5 and Bead autofluor 21782*.
`CCOC(=O)N1CCN(S(=O)(=O)c2ccc(OCC(=O)OC)c(C)c2)CC1` gave BoNT A protease -6.7, BoNT F protease -11.0, Anthrax LF prot -1.3 and Bead autofluor 25177*.
`CC(C)N1CCN(C(=O)C2CCC(=O)N(CCc3cccc(F)c3)C2)CC1` (configuration not stated) gave BoNT A protease -3.0, BoNT F protease -10.8, Anthrax LF prot -2.6 and Bead autofluor 6010.
Screening O=C(/C=C/c1ccc([N+](=O)[O-])cc1)NCCSc1ccccc1 returned BoNT A protease inconclusive, BoNT F protease -2.6, Anthrax LF prot -1.3 and Bead autofluor 23722*.
O=C(CCCCCN1C(=O)c2ccccc2C1=O)Nc1ccccc1 was read as BoNT A protease 1.1, BoNT F protease 8.4, Anthrax LF prot -2.3 and Bead autofluor 9863.
Screening CCOC(=O)c1c(CN2CCN(c3ccccc3)CC2)oc2ccc(O)cc12 returned BoNT A protease -0.9, BoNT F protease -9.9, Anthrax LF prot -3.0 and Bead autofluor 6019.
COc1ccc(NC(=O)C2CCCN2S(=O)(=O)c2ccc(C)cc2)cc1 (configuration not stated) was read as BoNT A protease -3.7, BoNT F protease -2.4, Anthrax LF prot -0.4 and Bead autofluor 17367*.
`Cc1ccc2nc(C(F)(F)F)c(C#N)c(N)c2c1` gave BoNT A protease inconclusive, BoNT F protease -0.1, Anthrax LF prot -0.7 and Bead autofluor 23566*.
CCC(C)NCC(=O)Nc1sc2c(c1C(N)=O)CCC2 (configuration not stated) was read as BoNT A protease 1.8, BoNT F protease 13.1, Anthrax LF prot 0.9 and Bead autofluor 3734.
For COC(=O)c1ccc(CS(=O)(=O)c2ccccc2C)o1 the results were BoNT A protease inconclusive, BoNT F protease 1.0, Anthrax LF prot -2.3 and Bead autofluor 23513*.
C/C(=C\C(=O)Nc1nccs1)c1ccccc1 was read as BoNT A protease inconclusive, BoNT F protease -6.2, Anthrax LF prot -4.1 and Bead autofluor 17209*.
CCc1c(C)sc(NC(=O)CSc2nc3c(c(C(F)(F)F)n2)CCc2ccccc2-3)c1C#N was read as BoNT A protease -3.7, BoNT F protease -3.2, Anthrax LF prot -0.8 and Bead autofluor 21133*.
`Cn1c(CN2CCCCC2)nc2cc(NC(=O)c3ccc(Cl)cc3)ccc21` gave BoNT A protease 4.9, BoNT F protease 4.9, Anthrax LF prot 2.4 and Bead autofluor 20694*.
`O=C(c1ccccc1)n1ccn(-c2ccccc2)c1=S` gave BoNT A protease inconclusive, BoNT F protease 1.3, Anthrax LF prot 0.8 and Bead autofluor 19357*.
For Cc1ccc(C2=[N+]([O-])C3(CCCCC/C3=N\NC(N)=O)N(O)C2(C)C)o1 (configuration not stated) the results were BoNT A protease -0.2, BoNT F protease -3.3, Anthrax LF prot 3.3 and Bead autofluor 2485.
`CCOc1ccc(NC(=O)COc2ccc(-n3cnnn3)cc2)cc1` gave BoNT A protease inconclusive, BoNT F protease inconclusive, Anthrax LF prot inconclusive and Bead autofluor 5638.
For CC1CCN(S(=O)(=O)c2ccc(NC(=O)CCNC(=O)c3ccc(Cl)cc3)cc2)CC1 the results were BoNT A protease -3.5, BoNT F protease -7.1, Anthrax LF prot -2.0 and Bead autofluor inconclusive.
Cc1ccc(NC(=O)CN(C)CC(=O)N(C)Cc2ccccc2)cc1 was read as BoNT A protease 3.7, BoNT F protease -3.3, Anthrax LF prot 3.0 and Bead autofluor 5118.
N#CC(c1ccccn1)(c1ncc(C(F)(F)F)cc1Cl)N1CCOCC1 (configuration not stated) was read as BoNT A protease inconclusive, BoNT F protease 1.2, Anthrax LF prot -6.8 and Bead autofluor 22287*.
Screening CNC[C@@H]1Oc2cc(Br)ccc2S(=O)(=O)N([C@@H](C)CO)C[C@H]1C returned BoNT A protease -0.4, BoNT F protease -4.2, Anthrax LF prot 3.5 and Bead autofluor 3397.
Screening O=C(O)C1C2C=CC(C2)C1C(=O)NC1CCN(Cc2ccccc2)CC1 (configuration not stated) returned BoNT A protease inconclusive, BoNT F protease 1.4, Anthrax LF prot 0.7 and Bead autofluor 20434*.
For O=C(COC(=O)c1cc(=O)[nH]c(=O)[nH]1)Nc1ccccc1F the results were BoNT A protease 0.3, BoNT F protease 1.3, Anthrax LF prot -5.2 and Bead autofluor 3587.
Screening CCN(CC)c1ccc(O)c(C=Nc2ccc(C)c(C)c2)c1 returned BoNT A protease 50.4*, BoNT F protease 6.7, Anthrax LF prot 23.0 and Bead autofluor 2838.
COCCn1c(SCC(N)=O)nnc1-c1c[nH]c2ccccc12 was read as BoNT A protease -1.3, BoNT F protease -8.3, Anthrax LF prot -8.1 and Bead autofluor 4592.
CCOC(=O)C1=C(C)Nc2sc(C(=O)c3ccc(OC)cc3)c(N)c2C1c1ccc(C(=O)OC)cc1 (configuration not stated) was read as BoNT A protease 29.8*, BoNT F protease 11.6, Anthrax LF prot 21.4 and Bead autofluor 9298.
For COc1cc(NC2c3ncccc3C(=O)N2Cc2ccco2)cc(OC)c1 (configuration not stated) the results were BoNT A protease -0.1, BoNT F protease -3.8, Anthrax LF prot -9.4 and Bead autofluor 20554*.
Cc1c(Cl)cccc1NC(=S)NNS(=O)(=O)c1ccc([N+](=O)[O-])cc1 was read as BoNT A protease -1.5, BoNT F protease -7.0, Anthrax LF prot 0.2 and Bead autofluor 5627.
CCOC(=O)c1cc2c(=O)n3ccccc3nc2n(C(C)C)c1=NC(=O)c1c(-c2c(F)cccc2Cl)noc1C was read as BoNT A protease 70.8*, BoNT F protease 23.7, Anthrax LF prot 34.5* and Bead autofluor 2502.
For CN(c1ccccc1)S(=O)(=O)c1cccc(NC(=O)CN2CCCc3ccccc32)c1 the results were BoNT A protease 0.4, BoNT F protease -7.5, Anthrax LF prot -10.4 and Bead autofluor 20032*.
`CCOC(=O)C(=Cc1ccc(-c2ccsc2C(=O)OC)o1)C(=O)OCC` gave BoNT A protease 0.6, BoNT F protease 1.3, Anthrax LF prot 0.1 and Bead autofluor 22339*.
`O=[N+]([O-])c1cc(S(=O)(=O)N2CCOCC2)ccc1OCc1ccccc1C(F)(F)F` gave BoNT A protease -0.5, BoNT F protease 18.9, Anthrax LF prot -2.6 and Bead autofluor 5588.
